MEKK2mut PB1 HTS: signal of MEK5 binding to mutant human MEKK2 PB1 domain; bead flow cytometry, Alexa488-MEK5 binding to MEKK2 mutant; percent response, % at 10 µM; hit rate 0.35% among 290,000; in the data active = percent response above about 24%, passing the limit was not always enough
MEKK2 WT-MEK5: raises or lowers MEK5 binding to wildtype human MEKK2 PB1 domain. Q9Y2U5. bead flow cytometry, Alexa488-MEK5 binding to MEKK2 WT; actives lie on both sides. binding response (% of control), % at 10 µM. hit rate 1.1% among 290,000; in the data active = binding response below about 67% or above about 130%
UBC13 polyUb: human UBC13 polyubiquitination inhibition. P61088. UBC13 polyubiquitin chain formation, TR-FRET. inhibition, % at 20 µM. hit rate 0.47% among 330,000; in the data active = inhibition above about 45%, passing the limit was not always enough
Target sequence (P61088 whole entry, looked up): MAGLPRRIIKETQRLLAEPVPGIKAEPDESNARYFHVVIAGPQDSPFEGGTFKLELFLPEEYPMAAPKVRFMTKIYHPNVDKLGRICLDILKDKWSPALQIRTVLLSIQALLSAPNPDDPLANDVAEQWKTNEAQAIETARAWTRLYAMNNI
ATG4B inh: inhibitors of human ATG4B cysteine protease. Q9Y4P1. hit rate 0.51% among 340,000. AID 504462. inhibition, % at 8.33 µM. ATG4B cleavage of LC3-PLA2, NBD-HPC fluorescence, 1 h; in the data active = inhibition above about 40%
MEKK3 PB1 HTS: modulators (inhibitors or enhancers) of MEK5 binding to human MEKK3 PB1 domain | bead-based flow cytometry, Alexa488-MEK5 binding to MEKK3; actives lie on both sides; 0 = blocked by unlabeled MEK5, 100 = vehicle | hit rate 1.4% among 290,000 | AID 1529 | Q99759 | binding response (% of control), % at 10 µM;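 active = binding response more than 3 SD above or below the average of its plate-row segment, actives on both sides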;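 also: Alexa488 bead fluorescence after subtracting the streptavidin-only scavenger bead signal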
PREPL inhibitor: inhibitors of human prolyl oligopeptidase-like enzyme PREPL; inhibition, % at 5.96 µM; hit rate 0.68% among 320,000; recombinant PREPL, fluorescence polarization activity-based probe; in the data active = inhibition above about 43%;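 also: 0% = enzyme with DMSO and 100% = wells lacking enzyme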
MEKK2wt confirm: raises or lowers MEK5 binding to wildtype human MEKK2, retest | shares compounds with MEKK3 PB1 HTS | bead flow cytometry, Alexa488-MEK5 binding to MEKK2 WT; actives lie on both sides | hit rate 2.4% among 5,900 | binding response (% of control), % at 10 µM; in the data active = binding response below about 16% or above about 210%; inactive = in between
MEKK2mut-MEK5: signal of MEK5 binding to mutant human MEKK2, retest. shares compounds with MEKK3 PB1 HTS. bead flow cytometry, Alexa488-MEK5 binding to MEKK2 mutant. percent response, % at 10 µM. hit rate 2% among 5,900; in the data active = percent response mostly above about 71%, no sharp cut-off; inactive = mostly below about 38%;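 also: higher means compound restores mutant binding toward wildtype level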
MEKK3 confirm: confirmation of inhibitors of MEK5 binding to human MEKK3 | shares compounds with MEKK3 PB1 HTS | bead flow cytometry, Alexa488-MEK5 binding to MEKK3; stronger effect = lower value | binding response (% of control), % at 10 µM | hit rate 1.8% among 5,900 | AID 1894;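 active = binding response below 72% of control, or above a set upper limit, though filed actives all read lower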;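 also: 100% = DMSO only wells and 0% = binding blocked by excess unlabeled MEK5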
Casp3 UBC13 ctr: inhibits human caspase-3 in UBC13 counter-screen. hit rate 4% among 1,400. Recombinant caspase-3, Caspase-Glo 3/7 luminescence, 60 min. inhibition, % at 20 µM. shares compounds with UBC13 polyUb;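 active = mean inhibition across replicates above about 26%, limit read from the data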;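 also: plate controls were DMSO with caspase-3 for no effect and DMSO wells lacking enzyme for full effect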
Target sequence (P42574 whole entry, looked up): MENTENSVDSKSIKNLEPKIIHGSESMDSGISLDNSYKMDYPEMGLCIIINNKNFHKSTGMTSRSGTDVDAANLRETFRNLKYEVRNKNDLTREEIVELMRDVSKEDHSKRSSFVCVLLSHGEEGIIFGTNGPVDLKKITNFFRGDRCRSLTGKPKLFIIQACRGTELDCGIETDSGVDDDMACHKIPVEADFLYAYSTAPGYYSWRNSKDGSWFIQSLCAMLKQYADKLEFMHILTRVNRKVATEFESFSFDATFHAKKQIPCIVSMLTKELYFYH
UBC13 conf: human UBC13 polyubiquitin inhibition, confirmed. shares compounds with UBC13 polyUb. UBC13 polyubiquitination, TR-FRET, biochemical. inhibition, % at 10 µM. hit rate 68% among 1,400; in the data active = inhibition above about 45%
PLA2 ctr: counter-screen for ATG4B inhibitors: human phospholipase A2; shares compounds with ATG4B inh; purified PLA2, NBD-C6-HPC fluorescence, 45 min; inhibition, % at 8.33 µM; hit rate 66% among 1,600; AID 588402; in the data active = inhibition above about 50%
* = called active by the depositor; / = no result given. Compounds with a hit are over-represented: about 3.1% of the library has one in this group of screens.

SMILES	MEKK2mut PB1 HTS	MEKK2 WT-MEK5	UBC13 polyUb	ATG4B inh	MEKK3 PB1 HTS	PREPL inhibitor	MEKK2wt confirm	MEKK2mut-MEK5	MEKK3 confirm	others
COc1cc(C(C)=O)ccc1OCCN1CCC(Cc2ccccc2)CC1	4	113	10	-13	102	-9	/	/	/
Cc1cccc(Cc2cnc(N3C(=N)SC(C)C3=O)s2)c1 (stereo not given)	-9	90	5	4	92	4	/	/	/
Fc1ccc(NC(=S)NCCc2ccc(Cl)cc2)cc1	-3	97	-7	-1	90	-2	/	/	/
COc1cccc2sc(N(CCCN(C)C)C(=O)c3sc4ccccc4c3Cl)nc12	63*	211*	45*	8	119	-56	125	16	108	Casp3 UBC13 ctr=2;UBC13 conf=69*
CCCCCOc1ccc(CSC(=N)N)cc1[N+](=O)[O-]	34*	148*	20	64*	108	1	139	23	112	PLA2 ctr=61*
Cc1cc(Nc2ccccc2)nc(NCc2ccccc2)n1	67*	167*	46*	6	110	-6	165	51	110	Casp3 UBC13 ctr=-2;UBC13 conf=50*
CN(C)CCCNc1nc2sc3c(c2c(=O)n1CCc1ccccc1)CCCCC3	49	183*	49*	14	111	68*	166	45	108	Casp3 UBC13 ctr=-1;UBC13 conf=73*
COc1ccc2c(c1OC)C(=O)N1c3ccccc3C(=O)N(c3ccc(F)cc3)C21 (stereo not given)	5	108	-1	37	108	-1	/	/	/
COc1ccc2cc1Oc1ccc(cc1)C[C@H]1c3c(cc4c(c3Oc3cc5c(cc3OC)CCN(C)[C@@H]5C2)OCO4)CCN1C	11	124	25	-10	103	-23	/	/	/
CCN1CCN(Cc2ccc(NC(=O)c3ccc(C)c(/C=C/c4cnc(Nc5cc(N6CCNCC6)nc(C)n5)cn4)c3)cc2C(F)(F)F)CC1	205*	401*	123*	5	114	28	280*	169*	118	Casp3 UBC13 ctr=-1;UBC13 conf=116*
O=c1c2ccc([N+](=O)[O-])cc2ncn1Cc1ccccc1C(F)(F)F	-8	89	-11	3	93	5	/	/	/
Cc1cc(N/N=C/c2ccc(Cl)cc2Cl)nc(NCc2ccccc2)n1	38	161*	2	85*	102	-9	164	38	105	PLA2 ctr=88*
O=[N+]([O-])c1cccc(S(=O)(=O)Nc2ccc(-c3ccc(N4CCOCC4)nn3)cc2)c1	/	/	-11	4	/	18	/	/	/
Cc1ccc(/C=N/Nc2cc(C)nc(NCc3ccccc3)n2)cc1	63*	199*	34	64*	108	-1	150	25	104	PLA2 ctr=77*
CC1(C(=O)O)CCC(C(=O)Nc2ccc(F)cc2)C1(C)C (stereo not given)	1	101	6	-1	100	-2	/	/	/
CCCCC(CC)CNC(=O)C1CC=CCC1C(=O)O (stereo not given)	-1	104	3	6	94	0	/	/	/
COc1cccc(-c2c(-c3cc(OC)cc(OC)c3)n(C)c3ccc(-c4cnc(N5CCOCC5)nc4)cc23)c1	/	/	35	-4	/	9	/	/	/

Screening data deposited in PubChem BioAssay by several laboratories.
